Bioassay records from PubChem BioAssay.
GALR2 blocker = GALR2 (human) receptor antagonism; GALR2-expressing cells, antagonist mode; inhibition, % at 4 µM; hit rate 0.39% among 140,000; AID 828;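 also: cells stimulated with galanin 1-16 at roughly its EC80; 0% = agonist challenge control and 100% = basal control without agonist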
Target sequence (O43603 whole entry, looked up): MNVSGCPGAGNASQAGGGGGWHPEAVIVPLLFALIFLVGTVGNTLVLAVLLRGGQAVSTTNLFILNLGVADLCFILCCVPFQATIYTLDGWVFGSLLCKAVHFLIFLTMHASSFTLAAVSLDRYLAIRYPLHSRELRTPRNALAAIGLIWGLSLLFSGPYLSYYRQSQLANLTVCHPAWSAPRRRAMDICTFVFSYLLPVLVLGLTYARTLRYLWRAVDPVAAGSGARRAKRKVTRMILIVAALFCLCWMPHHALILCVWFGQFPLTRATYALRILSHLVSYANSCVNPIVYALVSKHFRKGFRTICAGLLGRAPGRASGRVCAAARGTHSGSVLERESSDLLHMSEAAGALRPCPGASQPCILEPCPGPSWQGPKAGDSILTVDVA
S1P2 agonist = agonists of human S1P2 receptor. O95136. S1P2-expressing cell line, agonist reporter read-out. activation, % at 4.5 µM. hit rate 0.46% among 97,000; in the data active = activation above about 16%;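 also: 0% = vehicle low control and 100% = maximal reference agonist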
S1P2 blocker = blocks the human S1P2 receptor; O95136; inhibition, % at 5 µM; AID 736; hit rate 0.21% among 97,000; cell-based S1P2 antagonist assay, inhibition at 5 uM; in the data active = inhibition above about 45%;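 also: CRE beta-lactamase reporter cells expressing human S1P2 stimulated with S1P; 0% = agonist at EC80 alone and 100% = agonist plus reference antagonist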
MRP1 act = MRP-1 activation. AID 799. hit rate 0.61% among 140,000. H69AR cells + doxorubicin, viability rescue, CellTiter-Glo. viability increase, % at 10 µM;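 active = viability gain under doxorubicin at or above a set limit, the compound median plus 3 SD, cut at about 4.7% in these data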;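 also: MRP-1 overexpressing cells given doxorubicin 25 µM after compound pretreatment; 18-22 h compound pretreatment then 72 h with doxorubicin before readout; 0% = doxorubicin-only wells and 100% = vehicle-treated cells without doxorubicin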
MRP resist rev = MRP-mediated drug resistance reversal; H69AR cells + 2 uM doxorubicin, CellTiter-Glo, 72 h; differential viability (reversal), % at 10 µM; hit rate 0.04% among 85,000; AID 602;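 active = viability drop by adding the cancer drug above about 55%, with treated viability meeting a 40% cutoff, limit read from the data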;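 also: viability without doxorubicin minus viability with 2 µM doxorubicin for each compound; larger differential means the compound sensitizes cells more to doxorubicin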
GALR2 ag = agonists of human galanin receptor 2 (GALR2); O43603; GALR2-expressing cells, agonist activation read-out; activation, % (concentration not given with the values); hit rate 0.48% among 140,000; AID 803; in the data active = activation above about 5%, passing the limit was not always enough;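 also: 0% = vehicle buffer wells and 100% = reference agonist at full effect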
GALR2 ant conf = GALR2 (human) antagonism confirmed; shares compounds with GALR2 blocker; GALR2-expressing cells, antagonist mode, inhibition; inhibition, % at 4 µM; hit rate 60% among 480;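 also: cells stimulated with galanin at about its EC80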
BLA inhib ctr = counter-screen for GALR2 antagonists: beta-lactamase reporter inhibitors; shares compounds with GALR2 blocker; CHO NFAT-BLA reporter, beta-lactamase FRET, thapsigargin-stimulated; inhibition, % at 4.2 µM; hit rate 36% among 480; AID 867;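 active = inhibition above the mean inhibition across tested compounds plus 3 SD, cut at about 27% in these data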;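 also: 0% = 500 nM thapsigargin stimulated wells and 100% = unstimulated BSA only wells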
The depositor's hits bear a star; . = no result shown. A selection: hits, their analogues and other compounds. The true share with any hit is near 1.8%. Rule as the data show it, unless noted: active = inhibition above about 27%; inactive = the rest.

SMILES	GALR2 blocker	S1P2 agonist	S1P2 blocker	MRP1 act	MRP resist rev	GALR2 ag	GALR2 ant conf	BLA inhib ctr
COC(=O)C1=C(C)NC2=C(C(=O)CCC2)C1c1coc2ccccc2c1=O (stereo not drawn)	13.0	.	.	-2.7	18.1	-0.4	.	.
CCOC(=O)C1=C(C)Nc2ncnn2C1c1ccc(N(C)C)cc1 (stereo not drawn)	2.9	.	.	-2.3	14.3	0.3	.	.
CCOC(=O)COc1ccc(/C=C/[N+](=O)[O-])c(OCC(=O)OCC)c1	27.2*	-0.5	-13.2	-5.3	.	-1.8	31.5*	13.8
Cc1ccccc1NC1=C/C(=N\S(=O)(=O)c2cccs2)c2ccccc2C1=O	62.7*	7.6	41.2	-2.6	.	5.3	44.0*	59.1*
COc1ccc(CNC(=O)C2=C(C)C(=O)OC23CCC(C)CC3)cc1 (stereo not drawn)	-3.5	-1.1	-8.9	-2.5	18.0	-3.0	.	.
O=C(CSc1nncs1)N1c2ccccc2Sc2ccccc21	29.3*	.	.	-2.5	16.5	-1.0	19.9	2.4
CCCCOc1ccc(C(=O)N/C(=C\c2cccc([N+](=O)[O-])c2)C(=O)OCc2ccco2)cc1	-3.0	.	.	-0.9	.	-1.1	.	.
Cn1c(SCC(=O)c2ccc3c(c2)Cc2ccccc2-3)nnc1-c1cccc(N)c1	6.5	.	.	-1.4	.	-2.5	.	.
CC(C)(C)SCCNC(=O)/C=C/c1ccc(F)cc1	-5.9	.	.	-1.4	.	-1.9	.	.
N/C(=N\OC(=O)Oc1ccccc1)c1cccc([N+](=O)[O-])c1	5.3	.	.	0.1	.	-1.4	.	.
Cc1sc2ncnc(NCc3ccccc3)c2c1C	29.4*	-7.5	31.9	-2.3	-10.3	-0.7	20.0	13.7
Cc1[nH]c2ccccc2c1/C=N/NC(=O)c1cc(-c2cccs2)[nH]n1	28.4*	.	.	-1.9	.	-0.8	19.7	5.0
O=C1c2ccsc2SCCN1Cc1ccc(Cl)cc1Cl	-0.7	-1.7	-7.2	-4.2	22.1	-0.5	.	.
COc1nc(NC(C)(C)C)nc(Oc2ccc(=O)n(C)n2)n1	-5.5	-5.3	21.3	-4.0	23.6	-2.0	.	.
Nc1c(C(=O)Nc2nc3ccccc3s2)sc2nc(-c3cccs3)ccc12	40.8*	-12.6	73.3*	-6.9	.	0.2	49.1*	48.9*
CCSc1nnc(NC(=O)C(CC)(C(F)(F)F)C(F)(F)F)s1	28.0*	-0.5	-3.4	-0.9	-30.7	-2.3	2.3	-1.7
Cc1nc2ccc(NS(=O)(=O)c3ccc4c(c3)OCCO4)cc2s1	33.6*	-2.7	21.6	-2.1	.	-2.1	26.1	13.1
CC1(C)Cc2nc(-c3ccccc3)n3cnnc3c2CO1	6.0	.	.	-1.7	18.8	-0.7	.	.
O=C(NCc1cccnc1)/C(=C\c1ccc(-c2ccc(Br)cc2)o1)S(=O)(=O)c1ccccc1	36.9*	.	.	-5.8	.	-0.5	41.0*	27.4*
CCCCCCC1CC(CCc2nc(=S)[nH][nH]2)C(=O)O1 (stereo not drawn)	1.4	.	.	-3.4	.	-0.7	.	.
CC1CCCCC1NC(=O)COC(=O)c1c2c(nc3ccccc13)/C(=C/c1ccco1)CC2 (stereo not drawn)	60.3*	.	.	0.2	.	4.8	36.6*	47.9*
CCOC(=O)c1[nH]c2ccccc2c1NC(=O)CC(C)(C)C	9.6	-4.7	11.4	-2.6	5.1	-1.5	.	.
COc1ccc(C2=NOC(C(=O)Nc3ccc(C(C)=O)cc3)C2)cc1OC (stereo not drawn)	11.4	-4.9	15.0	0.8	23.7	-1.2	.	.
COc1ccc(COc2ccsc2C(=O)Nc2ccc(Cl)cc2)cc1	51.7*	-0.3	-7.3	1.0	.	-1.1	14.8	20.8
O=C(/C=C/c1c(Cl)cccc1Cl)Nc1ccncc1	5.0	-1.6	-15.3	-1.2	.	-2.4	.	.
O=C(C#Cc1ccccc1)c1cccc([N+](=O)[O-])c1	33.6*	-12.1	66.6*	-2.6	0.7	1.2	72.4*	75.3*
CCCCNC(=O)C1C2C=CC(C2)C1C(=O)O (stereo not drawn)	6.0	.	.	-0.1	.	0.6	.	.
